Only some compounds are listed: those with a hit (about 18% of all), similar ones and a draw of the others.
Six1-Eya2 inh = inhibitors of human Six1/Eya2 interaction; 360,000 tested, 0.56% active; Q15475+O00167; AlphaScreen GST-Six1/His-Eya2 binding, biochemical; stronger effect = lower value; activity change, % (concentration not given with the values); in the data active = activity change below about -65%; inconclusive = mostly about -30% to -63%
Target sequence (O00167 whole entry, looked up): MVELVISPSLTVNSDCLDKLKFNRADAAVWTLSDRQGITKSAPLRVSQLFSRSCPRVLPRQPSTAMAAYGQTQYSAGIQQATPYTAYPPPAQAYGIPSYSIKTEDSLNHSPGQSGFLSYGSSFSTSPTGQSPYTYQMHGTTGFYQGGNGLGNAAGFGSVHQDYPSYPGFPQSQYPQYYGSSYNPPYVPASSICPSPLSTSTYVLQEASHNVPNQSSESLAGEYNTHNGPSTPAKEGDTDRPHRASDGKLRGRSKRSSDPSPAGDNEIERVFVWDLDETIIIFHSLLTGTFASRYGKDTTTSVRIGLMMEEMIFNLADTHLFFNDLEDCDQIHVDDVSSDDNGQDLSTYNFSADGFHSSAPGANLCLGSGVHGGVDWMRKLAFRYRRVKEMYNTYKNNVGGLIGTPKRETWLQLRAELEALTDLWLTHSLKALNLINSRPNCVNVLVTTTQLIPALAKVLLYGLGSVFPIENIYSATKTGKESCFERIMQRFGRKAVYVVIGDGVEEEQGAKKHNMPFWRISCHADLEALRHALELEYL
Target sequence (Q15475 whole entry, looked up): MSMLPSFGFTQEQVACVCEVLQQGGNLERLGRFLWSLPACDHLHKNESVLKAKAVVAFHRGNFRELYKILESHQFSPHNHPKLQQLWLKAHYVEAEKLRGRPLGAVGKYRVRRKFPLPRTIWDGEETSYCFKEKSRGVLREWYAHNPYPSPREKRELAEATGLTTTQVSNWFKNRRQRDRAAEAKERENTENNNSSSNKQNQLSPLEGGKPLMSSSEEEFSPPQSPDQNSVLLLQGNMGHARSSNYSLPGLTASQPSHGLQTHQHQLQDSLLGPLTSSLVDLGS
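Homogeneous AlphaScreen proximity assay pairing GST-Six1 with His-tagged Eya2 (added as 5X mix: 250 nM and 500 nM) in 50 mM Tris pH 8.0, 300 mM NaCl, 1 mM TCEP. Glutathione donor and nickel acceptor beads; 1 h, 37 °C, dark.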
TDP1 cell noCPT = qHTS for Inhibitors of human tyrosyl-DNA phosphodiesterase 1 (TDP1): qHTS in cells in absence of CPT | AID 686978, 2013 | 420,000 tested, 15% active | DT40 Tdp1-/- hTDP1 cells, no CPT, ATP luminescence, 48 h | Potency, µM (doses to about 46.2 µM), for the others: at the highest dose activity change, negative = growth inhibition, usual class: inhibitors; also: potency is read from the fitted curve at half-maximal effect; nearly all actives have a fitted effect of over 55% in size
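Chicken DT40 Tdp1-/- cells stably complemented with human TDP1 were seeded at 400 cells/well with DMSO in place of 20 nM camptothecin. After compound pinning, cells grew at least 48 hr at 37 °C; viability read by CellTiter-Glo luminescence.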
CtBP-E1A blk = CtBP/E1A binding inhibition; AlphaScreen GST-E1A/His-CtBP binding, 1536-well; stronger effect = lower value; activity change, % (no concentration beside the values); 340,000 tested, 0.49% active; AID 651724; in the data active = activity change below about -65%; inconclusive = mostly about -30% to -63%
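Homogeneous bead-based format: GST-tagged E1A captured on glutathione donor beads, His-tagged CtBP on nickel acceptor beads; compounds precede bead addition by 2 h at 37 °C.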
TDP1 block = TDP1 (human) enzyme inhibition | Q9NUW8 | 350,000 tested, 0.28% active | recombinant TDP1, AlphaScreen DNA substrate cleavage | AID 485290 | Potency, µM (titrated, usually from 130 µM), for the others: at the top dose activity change, negative = inhibition, actives largely listed as inhibitors; also: potency is read from the fitted curve at half-maximal effect; nearly all actives have a fitted effect of over 40% in size
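Signal: AlphaScreen proximity between streptavidin donor and anti-FITC acceptor beads on intact substrate. Reaction: Tdp1 1 nM, substrate 15 nM final, 5 min RT after 15 min compound preincubation.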
IL-1B inflam inh = inflammasome signaling inhibition, IL-1 beta readout; THP-1 LPS/ATP IL-1B secretion, AlphaLISA, 16 h; stronger effect = lower value; activity change, % at 57.5 µM; 360,000 tested, 4.7% active; AID 743279; in the data active = activity change below about -50%; inconclusive = mostly about -30% to -49%
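THP-1 cells pretreated 1 hr with compounds (up to 57.5 uM final), then stimulated with LPS (250 ng/mL final) plus ATP (1.25 mM final); secreted IL-1B measured by AlphaLISA after 16 hr, decreased signal indicating inhibition.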
DT40 TDP1 CPT = growth inhibition of DT40 Tdp1-/-;hTDP1 cells with camptothecin (screen for TDP1 inhibitors) | Potency, µM (series often up to 46.2 µM), for the others: top-dose activity change, negative = growth inhibition, hits mostly inhibitors | chicken DT40 Tdp1-/-;hTDP1 cells + 20 nM CPT, ATP luminescence, 48 h | 420,000 tested, 12% active; also: potency is read from the fitted curve at half-maximal effect; nearly all actives have a fitted effect of over 55% in size
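Chicken DT40 Tdp1-/- cells stably complemented with human TDP1 were seeded at 400 cells/well in medium containing 20 nM camptothecin, exposed to pin-transferred compounds, and grown at 37 °C for at least 48 hr. Viability was read as ATP luminescence.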
An asterisk follows results filed as active; ? = inconclusive; . = no result given; ! = not confirmed by another sample; [ ] = another dose, or the depositor's remark. Unless noted, calls follow the shape of the dose curve; as a rule, active = well fitted curve in the direction sought with a large enough effect; inconclusive = small, poorly fitted or top-dose-only effect, or another doubt; inactive = no such curve, though single readings can be large; an effect the other way counts as inactive or inconclusive. % is scaled to controls: 0 for no effect and ±100 for the full control effect.

SMILES	Six1-Eya2 inh	TDP1 cell noCPT	CtBP-E1A blk	TDP1 block	IL-1B inflam inh	DT40 TDP1 CPT
O=C(CNC(=S)N(Cc1ccccc1F)C1CCCCC1)NCCN1CCOCC1	1	-11%	4	0%	-4	10%
CCOC(=O)c1c(C)[nH]c(C(=O)OCC(=O)NCc2ccc(C)cc2)c1C	4	?	.	1%	0	?
COc1ccc(CC(=O)Nc2ccc(S(=O)(=O)N3CCC(C)CC3)cc2)c(OC)c1	-2	8.2µM*	-4	-2%	-10	?
OC(CN1CCN(Cc2ccccc2)CC1)Cn1c2ccccc2c2ccccc21 (configuration not stated)	-13	?	-20	8%	-28	23µM*
O=C(C[C@H]1C[C@@H]2c3cc(NC(=O)Nc4ccccc4F)ccc3O[C@@H]2[C@H](CO)O1)NCc1ccccn1	-1	16µM*	-4	.	-1	?
C=CCn1nnnc1SCC(=O)Nc1ccc(OC)cc1	10	-3%	8	0%	27	6%
Oc1ccccc1-c1nc(N2CCN(Cc3ccccc3)CC2)c2ccccc2n1	0	?	3	4%	13	?
CC(C)CCCCCCc1ccc(O)cc1	.	?	.	2%	.	-21%
Nc1cccc(C(=O)OCC(=O)Nc2cccc3c2C(=O)c2ccccc2C3=O)c1	-20	12µM*	-4	1%	-18	?
O=[N+]([O-])c1ccccc1-c1cc(-c2ccccc2O)n[nH]1	-6	?	-12	-11%	-74*	?
COc1ccc(N(C(=O)C2CCCCC2)S(=O)(=O)c2cccc3cccnc23)cc1	11	-24%	-5	3%	-52*	15%
CCCC(=O)N1CCCC(C(=O)c2ccc(OC)c(OC)c2)C1 (configuration not stated)	6	3%	4	.	16	7%
Cc1nn(C)c(C)c1CCC(=O)N1CCCC(Nc2ccc(C(C)C)cc2)C1 (configuration not stated)	-3	-14%	2	1%	48	-11%
CC(C)c1ccc(-c2nn(-c3ccccc3)cc2C2C(C#N)=C(N)OC3=C2C(=O)CC(C)(C)C3)cc1 (configuration not stated)	?	18µM*	-4	7%	-29	?
COc1ccc(-c2cc(C)no2)cc1S(=O)(=O)NC(C)C	.	-4%	.	-3%	.	-6%
CCCCCCC(=O)OCC(=O)c1ccc2c(c1)NC(=O)CO2	8	13µM*	4	0%	-20	8.2µM*
CC(C)=CCC/C(C)=C/COc1c2occc2cc2ccc(=O)oc12	4	?	7	20µM*!	37	?
CC(=O)Nc1ccc(NC(=O)C2Cc3c(-c4ccc(Cl)cc4)ccnc3O2)cc1 (configuration not stated)	-3	-1%	0	.	10	-3%
COC(=O)c1cc(C(=O)OCC(=O)NC2CCCCCCC2)cc([N+](=O)[O-])c1	1	24%	-17	4%	4	-7%
CN(C(=O)COC(=O)c1cccc(S(=O)(=O)N2CCOCC2)c1)C1CCS(=O)(=O)C1 (configuration not stated)	13	9%	10	.	4	-11%
CC(=O)Nc1ccc(NC(=O)CCc2c(C)nc3c(c(C)nn3-c3ccccc3)c2C)cc1	.	-24%	.	5%	.	-16%
O=C(CN(Cc1ccccc1Cl)C(=O)c1csnn1)NCc1ccc(F)cc1	6	?	22	3%[0.0935 µM]	0	-21%
CC1CCN(S(=O)(=O)c2cc(C(=O)N3CCN(c4ncccn4)CC3)ccc2Br)CC1	-2	23µM*	-2	1%	-18	?
Cc1nc2ccccc2c2oc(C(=O)NCCN3CCCCC3C)cc12 (configuration not stated)	-26	16µM*	-3	0%	-25	?
O=C(/C=C/c1cccs1)c1cc(F)ccc1OC(=O)N1CCOCC1	0	?	-3	.	-54*	23µM*
CCN(CC)S(=O)(=O)c1ccc(N/N=C(\C)c2ccc(OC)cc2O)nc1	?	29µM*	.	11%	243	3.3µM*

Bioassay records as filed in PubChem.
